Drawing on publication PMC11006913, this text covers binding signal for six sequences.

Common to all, as to test: PBM; 200 nM protein, PBS
Conditions in all cases: dsDNA, one strand shown

In test [1] the target is HESX1 (Homo sapiens, UniProt Q9UBX0 95-180, R165K).
Test [2] concerns the target SHOX (Homo sapiens, UniProt O15266 103-189).
A further test concerns the target ALX4 (Homo sapiens, UniProt Q9H161 200-286, Q225E).
Test [3] has as its target HESX1 (Homo sapiens, UniProt Q9UBX0 95-180).
For test [4], the target named is ALX1 (Homo sapiens, UniProt Q15699 118-204, L144V).
Test [5] deals with ALX3 (Homo sapiens, UniProt O95076 139-225, N203Q).
In test [6] the target is SHOX (Homo sapiens, UniProt O15266 103-189, R173C).
The target in test [7] is ALX1 (Homo sapiens, UniProt Q15699 118-204, L144R).
The target of test [8] is ALX3 (Homo sapiens, UniProt O95076 139-225).
Test [9] has as its target PROP1 (Homo sapiens, UniProt O75360 56-141).
In test [10] the target is HESX1 (Homo sapiens, UniProt Q9UBX0 95-180, R109Q).
Test [11] deals with PROP1 (Homo sapiens, UniProt O75360 56-141, R99H).
In test [12] the target is ALX3 (Homo sapiens, UniProt O95076 139-225, L168Q).
Test [13] deals with HESX1 (Homo sapiens, UniProt Q9UBX0 95-180, P111T).
Test [14] addresses ALX3 (Homo sapiens, UniProt O95076 139-225, L168V).
Test [15] deals with PROP1 (Homo sapiens, UniProt O75360 56-141, F88S).
In test [16] the target is HESX1 (Homo sapiens, UniProt Q9UBX0 95-180, F115L).
In test [17] the target is ALX1 (Homo sapiens, UniProt Q15699 118-204).
Test [18] addresses ALX3 (Homo sapiens, UniProt O95076 139-225, N203S).
The target in the next test is MSX2 (Homo sapiens, UniProt P35548 130-214, R199I).
Sequence of MSX2 (P35548 130-214 R199I): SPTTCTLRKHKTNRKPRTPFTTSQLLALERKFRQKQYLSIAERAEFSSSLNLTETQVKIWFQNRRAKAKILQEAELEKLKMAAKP

Sequence of HESX1 (Homo sapiens, UniProt Q9UBX0 95-180) (Q9UBX0 95-180): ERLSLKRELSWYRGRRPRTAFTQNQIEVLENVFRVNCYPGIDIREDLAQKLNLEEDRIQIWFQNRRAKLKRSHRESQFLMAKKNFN
Sequence of ALX3 (Homo sapiens, UniProt O95076 139-225, N203S) (O95076 139-225 N203S): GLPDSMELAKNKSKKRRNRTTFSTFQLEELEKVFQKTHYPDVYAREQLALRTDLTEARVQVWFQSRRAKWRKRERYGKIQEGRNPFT
Sequence of SHOX (Homo sapiens, UniProt O15266 103-189) (O15266 103-189): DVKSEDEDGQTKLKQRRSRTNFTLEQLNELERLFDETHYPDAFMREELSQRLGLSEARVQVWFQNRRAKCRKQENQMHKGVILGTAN
Sequence of ALX1 (Homo sapiens, UniProt Q15699 118-204) (Q15699 118-204): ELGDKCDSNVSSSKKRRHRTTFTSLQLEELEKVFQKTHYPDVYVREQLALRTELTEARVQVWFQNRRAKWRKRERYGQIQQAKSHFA
Sequence of HESX1 (Homo sapiens, UniProt Q9UBX0 95-180, P111T) (Q9UBX0 95-180 P111T): as the sequence (Q9UBX0 95-180) above, with P17T counted along it
Sequence of PROP1 (Homo sapiens, UniProt O75360 56-141, R99H) (O75360 56-141 R99H): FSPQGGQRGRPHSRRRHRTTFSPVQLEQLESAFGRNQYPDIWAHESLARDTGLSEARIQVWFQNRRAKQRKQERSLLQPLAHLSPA
Sequence of ALX3 (Homo sapiens, UniProt O95076 139-225, N203Q) (O95076 139-225 N203Q): as the sequence (O95076 139-225 N203S) above, with S65Q counted along it
Sequence of ALX1 (Homo sapiens, UniProt Q15699 118-204, L144V) (Q15699 118-204 L144V): as the sequence (Q15699 118-204) above, with L27V counted along it
Sequence of SHOX (Homo sapiens, UniProt O15266 103-189, R173C) (O15266 103-189 R173C): as the sequence (O15266 103-189) above, with R71C counted along it
Sequence of HESX1 (Homo sapiens, UniProt Q9UBX0 95-180, R109Q) (Q9UBX0 95-180 R109Q): as the sequence (Q9UBX0 95-180) above, with R15Q counted along it
Sequence of ALX3 (Homo sapiens, UniProt O95076 139-225) (O95076 139-225): as the sequence (O95076 139-225 N203S) above, with S65N counted along it
Sequence of ALX3 (Homo sapiens, UniProt O95076 139-225, L168Q) (O95076 139-225 L168Q): as the sequence (O95076 139-225 N203S) above, with L30Q, S65N counted along it
Sequence of ALX1 (Homo sapiens, UniProt Q15699 118-204, L144R) (Q15699 118-204 L144R): as the sequence (Q15699 118-204) above, with L27R counted along it
Sequence of HESX1 (Homo sapiens, UniProt Q9UBX0 95-180, F115L) (Q9UBX0 95-180 F115L): as the sequence (Q9UBX0 95-180) above, with F21L counted along it
Sequence of PROP1 (Homo sapiens, UniProt O75360 56-141, F88S) (O75360 56-141 F88S): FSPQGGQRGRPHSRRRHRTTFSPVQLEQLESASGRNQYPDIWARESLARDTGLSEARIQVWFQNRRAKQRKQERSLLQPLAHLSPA
Sequence of HESX1 (Homo sapiens, UniProt Q9UBX0 95-180, R165K) (Q9UBX0 95-180 R165K): as the sequence (Q9UBX0 95-180) above, with R71K counted along it
Sequence of ALX4 (Q9H161 200-286 Q225E): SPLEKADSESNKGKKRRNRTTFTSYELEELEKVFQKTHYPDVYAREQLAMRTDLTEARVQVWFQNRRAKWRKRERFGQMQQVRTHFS
Sequence of PROP1 (Homo sapiens, UniProt O75360 56-141) (O75360 56-141): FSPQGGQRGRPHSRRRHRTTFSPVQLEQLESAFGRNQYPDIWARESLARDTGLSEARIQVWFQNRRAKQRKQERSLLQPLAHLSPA
Sequence of ALX3 (Homo sapiens, UniProt O95076 139-225, L168V) (O95076 139-225 L168V): as the sequence (O95076 139-225 N203S) above, with L30V, S65N counted along it

Turning to AATTAAGA, the binding signal in the test with HESX1 [1] was 11.6 upbm affinity estimate (log intensity, higher = more binding, comparable within an allelic series); in the test with SHOX [2], 11.7 upbm affinity estimate (log intensity, higher = more binding, comparable within an allelic series); with ALX4 it was 12.8 upbm affinity estimate (log intensity, higher = more binding, comparable within an allelic series); with HESX1 [3], 11.6 upbm affinity estimate (log intensity, higher = more binding, comparable within an allelic series); in the test with ALX1 [4], 11.7 upbm affinity estimate (log intensity, higher = more binding, comparable within an allelic series); in the test with ALX3 [5], 8.44 upbm affinity estimate (log intensity, higher = more binding, comparable within an allelic series). Further, the binding signal with SHOX [6] is 9.59 upbm affinity estimate (log intensity, higher = more binding, comparable within an allelic series); in the test with ALX1 [7], 11.3 upbm affinity estimate (log intensity, higher = more binding, comparable within an allelic series); with ALX3 [8], 12.4 upbm affinity estimate (log intensity, higher = more binding, comparable within an allelic series); with PROP1 [9], 11.2 upbm affinity estimate (log intensity, higher = more binding, comparable within an allelic series); in the test with HESX1 [10], 9.03 upbm affinity estimate (log intensity, higher = more binding, comparable within an allelic series); in the test with PROP1 [11], 10.9 upbm affinity estimate (log intensity, higher = more binding, comparable within an allelic series). For the same sequence, the binding signal is 10.4 upbm affinity estimate (log intensity, higher = more binding, comparable within an allelic series) with ALX3 [12]; 10.5 upbm affinity estimate (log intensity, higher = more binding, comparable within an allelic series) in the test with HESX1 [13]; 9.95 upbm affinity estimate (log intensity, higher = more binding, comparable within an allelic series) in the test with ALX3 [14]; 7.71 upbm affinity estimate (log intensity, higher = more binding, comparable within an allelic series) in the test with PROP1 [15]; 7.79 upbm affinity estimate (log intensity, higher = more binding, comparable within an allelic series) in the test with HESX1 [16]; 12.1 upbm affinity estimate (log intensity, higher = more binding, comparable within an allelic series) with ALX1 [17]. In addition, in the test with ALX3 [18], the binding signal is 8.55 upbm affinity estimate (log intensity, higher = more binding, comparable within an allelic series).

Take GGAAGACC: the binding signal with HESX1 [1] is 6.27 upbm affinity estimate (log intensity, higher = more binding, comparable within an allelic series); with SHOX [2], 7.12 upbm affinity estimate (log intensity, higher = more binding, comparable within an allelic series); in the test with HESX1 [3], 6.19 upbm affinity estimate (log intensity, higher = more binding, comparable within an allelic series); with SHOX [6] it was 7.18 upbm affinity estimate (log intensity, higher = more binding, comparable within an allelic series); with HESX1 [10], 6.45 upbm affinity estimate (log intensity, higher = more binding, comparable within an allelic series); in the test with HESX1 [13], 6.41 upbm affinity estimate (log intensity, higher = more binding, comparable within an allelic series). Besides, the binding signal with HESX1 [16] was 6.45 upbm affinity estimate (log intensity, higher = more binding, comparable within an allelic series).

For the sequence AATTAGAT, the binding signal with HESX1 [1] is 11.3 upbm affinity estimate (log intensity, higher = more binding, comparable within an allelic series); in the test with SHOX [2], 11.6 upbm affinity estimate (log intensity, higher = more binding, comparable within an allelic series); in the test with ALX4 it was 12.6 upbm affinity estimate (log intensity, higher = more binding, comparable within an allelic series); with HESX1 [3], 11.4 upbm affinity estimate (log intensity, higher = more binding, comparable within an allelic series); with ALX1 [4] it was 11.6 upbm affinity estimate (log intensity, higher = more binding, comparable within an allelic series); with ALX3 [5], 8.42 upbm affinity estimate (log intensity, higher = more binding, comparable within an allelic series). The binding signal with SHOX [6] is 9.16 upbm affinity estimate (log intensity, higher = more binding, comparable within an allelic series); with ALX1 [7], 11.1 upbm affinity estimate (log intensity, higher = more binding, comparable within an allelic series); in the test with ALX3 [8], 12.4 upbm affinity estimate (log intensity, higher = more binding, comparable within an allelic series); in the test with PROP1 [9] it was 11.5 upbm affinity estimate (log intensity, higher = more binding, comparable within an allelic series); with HESX1 [10], 8.52 upbm affinity estimate (log intensity, higher = more binding, comparable within an allelic series); in the test with PROP1 [11], 10.9 upbm affinity estimate (log intensity, higher = more binding, comparable within an allelic series). In addition, the binding signal with ALX3 [12] is 10.2 upbm affinity estimate (log intensity, higher = more binding, comparable within an allelic series); in the test with HESX1 [13], 10.1 upbm affinity estimate (log intensity, higher = more binding, comparable within an allelic series); in the test with ALX3 [14], 9.67 upbm affinity estimate (log intensity, higher = more binding, comparable within an allelic series); with PROP1 [15], 7.72 upbm affinity estimate (log intensity, higher = more binding, comparable within an allelic series); with HESX1 [16], 7.63 upbm affinity estimate (log intensity, higher = more binding, comparable within an allelic series); in the test with ALX1 [17], 12.2 upbm affinity estimate (log intensity, higher = more binding, comparable within an allelic series). Moreover, the binding signal with ALX3 [18] was 8.49 upbm affinity estimate (log intensity, higher = more binding, comparable within an allelic series).

With CAATTACG, the binding signal was 12 upbm affinity estimate (log intensity, higher = more binding, comparable within an allelic series) with HESX1 [1]; 11.8 upbm affinity estimate (log intensity, higher = more binding, comparable within an allelic series) with SHOX [2]; 12.1 upbm affinity estimate (log intensity, higher = more binding, comparable within an allelic series) with HESX1 [3]; 12.5 upbm affinity estimate (log intensity, higher = more binding, comparable within an allelic series) with MSX2; 11.2 upbm affinity estimate (log intensity, higher = more binding, comparable within an allelic series) with ALX1 [4]; 9.27 upbm affinity estimate (log intensity, higher = more binding, comparable within an allelic series) with SHOX [6]. Besides, the binding signal is 10.9 upbm affinity estimate (log intensity, higher = more binding, comparable within an allelic series) with ALX1 [7]; 8.68 upbm affinity estimate (log intensity, higher = more binding, comparable within an allelic series) in the test with HESX1 [10]; 11 upbm affinity estimate (log intensity, higher = more binding, comparable within an allelic series) with PROP1 [11]; 10.6 upbm affinity estimate (log intensity, higher = more binding, comparable within an allelic series) with HESX1 [13]; 7.47 upbm affinity estimate (log intensity, higher = more binding, comparable within an allelic series) with HESX1 [16]; 12.1 upbm affinity estimate (log intensity, higher = more binding, comparable within an allelic series) with ALX1 [17].

In the case of CAATTACA, the binding signal with HESX1 [1] was 11.6 upbm affinity estimate (log intensity, higher = more binding, comparable within an allelic series); with SHOX [2] it was 11.4 upbm affinity estimate (log intensity, higher = more binding, comparable within an allelic series); in the test with HESX1 [3], 11.9 upbm affinity estimate (log intensity, higher = more binding, comparable within an allelic series); in the test with MSX2 it was 12.5 upbm affinity estimate (log intensity, higher = more binding, comparable within an allelic series); in the test with SHOX [6], 9.07 upbm affinity estimate (log intensity, higher = more binding, comparable within an allelic series); with HESX1 [10], 8.6 upbm affinity estimate (log intensity, higher = more binding, comparable within an allelic series). The binding signal with PROP1 [11] is 10.8 upbm affinity estimate (log intensity, higher = more binding, comparable within an allelic series); with HESX1 [13], 10.2 upbm affinity estimate (log intensity, higher = more binding, comparable within an allelic series); with HESX1 [16], 7.44 upbm affinity estimate (log intensity, higher = more binding, comparable within an allelic series).

On to AATTAAGC, for which the binding signal with HESX1 [1] is 11.5 upbm affinity estimate (log intensity, higher = more binding, comparable within an allelic series); with SHOX [2], 11.9 upbm affinity estimate (log intensity, higher = more binding, comparable within an allelic series); in the test with ALX4, 12.9 upbm affinity estimate (log intensity, higher = more binding, comparable within an allelic series); with HESX1 [3], 11.6 upbm affinity estimate (log intensity, higher = more binding, comparable within an allelic series); with MSX2, 12.2 upbm affinity estimate (log intensity, higher = more binding, comparable within an allelic series); with ALX1 [4], 11.6 upbm affinity estimate (log intensity, higher = more binding, comparable within an allelic series). In addition, the binding signal is 8.44 upbm affinity estimate (log intensity, higher = more binding, comparable within an allelic series) in the test with ALX3 [5]; 9.54 upbm affinity estimate (log intensity, higher = more binding, comparable within an allelic series) in the test with SHOX [6]; 11.2 upbm affinity estimate (log intensity, higher = more binding, comparable within an allelic series) in the test with ALX1 [7]; 12.4 upbm affinity estimate (log intensity, higher = more binding, comparable within an allelic series) with ALX3 [8]; 11.2 upbm affinity estimate (log intensity, higher = more binding, comparable within an allelic series) in the test with PROP1 [9]; 9.03 upbm affinity estimate (log intensity, higher = more binding, comparable within an allelic series) with HESX1 [10]. The binding signal in the test with PROP1 [11] is 11 upbm affinity estimate (log intensity, higher = more binding, comparable within an allelic series); with ALX3 [12], 10.4 upbm affinity estimate (log intensity, higher = more binding, comparable within an allelic series); in the test with HESX1 [13], 10.5 upbm affinity estimate (log intensity, higher = more binding, comparable within an allelic series); with ALX3 [14] it was 9.92 upbm affinity estimate (log intensity, higher = more binding, comparable within an allelic series); with PROP1 [15], 7.71 upbm affinity estimate (log intensity, higher = more binding, comparable within an allelic series); with HESX1 [16], 7.7 upbm affinity estimate (log intensity, higher = more binding, comparable within an allelic series). Also, the binding signal with ALX1 [17] is 12.2 upbm affinity estimate (log intensity, higher = more binding, comparable within an allelic series); with ALX3 [18], 8.49 upbm affinity estimate (log intensity, higher = more binding, comparable within an allelic series).
